Shown are actives, neighbours in structure and some others; about 7.3% of the full set was active somewhere.
ELG1 genotoxic: genotoxicity induction in ELG1-luciferase HEK293T cells. Potency, µM (titrated, usually from 46 µM), for inactives: at the top dose activity change, positive = activation, actives largely listed as activators. hit rate 1.3% among 330,000. AID 504466. HEK293T ELG1-luciferase reporter, luminescence, 16 h; note: % of control where 0% means no effect; nearly all actives have a fitted effect of over 60% in size
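Luminescence read-out: rising ELG1-luciferase signal, reflecting elevated ELG1 protein under genetic stress, flags genotoxic compounds. Cells were treated for 16 hr at 37 °C before ONE-Glo detection.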
FLuc modulator: firefly luciferase modulation, counter-screen for miR-21 project. P08659. purified FLuc, Km substrates, luminescence inhibition. Potency, µM (series often up to 57.5 µM), inactives show at the highest dose activity change, negative = inhibition, most hits filed as inhibitors. hit rate 6.9% among 360,000;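 note: plate controls were vehicle for no effect and reference inhibitor for full effect; nearly all actives have a fitted effect of over 55% in size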
Target sequence (P08659 whole entry, looked up): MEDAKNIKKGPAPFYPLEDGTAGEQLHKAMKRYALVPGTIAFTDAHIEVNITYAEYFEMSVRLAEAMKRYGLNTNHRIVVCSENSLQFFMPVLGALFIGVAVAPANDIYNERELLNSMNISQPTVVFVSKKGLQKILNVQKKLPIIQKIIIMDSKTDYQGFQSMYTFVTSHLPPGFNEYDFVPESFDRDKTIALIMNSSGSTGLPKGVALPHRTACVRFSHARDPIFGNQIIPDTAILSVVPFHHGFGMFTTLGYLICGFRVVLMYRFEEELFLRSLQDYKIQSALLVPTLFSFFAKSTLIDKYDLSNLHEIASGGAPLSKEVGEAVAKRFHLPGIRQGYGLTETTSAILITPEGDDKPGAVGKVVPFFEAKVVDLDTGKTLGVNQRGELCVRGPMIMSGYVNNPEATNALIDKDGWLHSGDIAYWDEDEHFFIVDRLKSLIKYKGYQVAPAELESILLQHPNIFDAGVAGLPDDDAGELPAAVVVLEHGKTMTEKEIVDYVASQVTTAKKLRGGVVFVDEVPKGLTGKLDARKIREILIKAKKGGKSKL
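Purified P. pyralis luciferase, 10 nM final, with Km-level 10 uM D-luciferin and 10 uM ATP in 50 mM Tris acetate pH 7.5, 10 mM Mg acetate, 0.01% Tween-20, 0.05% BSA; 6-point qHTS titration about 60 µM downward; luminescence read.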
Luc counter: blocks Kinase-Glo luciferase, a counter-screen artifact; hit rate 0.28% among 200,000; AID 1379; Potency, µM (top dose mostly 38.3 µM), inactives show at the highest dose activity change, negative = inhibition, most hits filed as inhibitors; Kinase-Glo luciferase, ATP luminescence, 8 min; note: % is set by controls: 0 for no effect and ±100 for the full control effect; nearly all actives have a fitted effect of over 60% in size
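Compounds were added to a substrate mix at pH 7.2 (50 mM imidazole, 10 uM ATP, within the enzyme's linear range), followed by Kinase-Glo detection reagent; luminescence was measured after 8 minutes at ambient temperature.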
NPC1 prom act: NPC1 promoter activation | AID 485313 | Potency, µM (series often up to 9.22 µM), for inactives: top-dose activation, actives largely listed as activators | hit rate 2.4% among 320,000 | Huh7 NPC1 promoter luciferase reporter, 24 h; note: % of control where 0% means no effect; nearly all actives have a fitted effect of over 60% in size
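Readout is luciferase luminescence, reflecting NPC1 promoter activation in stably transfected Huh7 cells after 24 h compound exposure at 37 °C in reduced-serum medium with 10% FBS.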
SMN2 splice up: SMN2 splice variant enhancement | HEK293 SMN2-luciferase splicing reporter, luminescence, 30-36 h | Potency, µM (series often up to 46.1 µM), for inactives: top-dose activity change, positive = activation, most hits filed as activators | hit rate 2.8% among 210,000 | AID 1458; note: % of control where 0% means no effect; nearly all actives have a fitted effect of over 55% in size
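HEK293 cells carry an SMN2 minigene-luciferase reporter in which exon 7 inclusion puts luciferase in frame. Cells were seeded at 2000 cells/well, attached for 10-12 hours, then exposed to compounds for 30-36 hours at 37C before ONE-Glo luminescence.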
Rab9 promoter act: Rab9 promoter activation | hit rate 2.8% among 320,000 | Potency, µM (doses to about 9.22 µM), inactives show at the highest dose activation, negative = inhibition, actives largely listed as activators | Huh7 Rab9 promoter-luciferase reporter, luminescence, 24 h; note: % of control where 0% means no effect; nearly all actives have a fitted effect of over 60% in size
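Cells were plated at 1500 per well in reduced-serum medium with 10% FBS and left 2 h. Compound in DMSO was then added for 24 h at 37 °C. Reporter signal was read by luminescence after 10 min with luciferase detection reagent.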
Numbers without * were called inactive; [ ] = another dose, or the depositor's remark. Calls come from the whole dose curve; as a rule, active = well fitted curve in the direction sought with a large enough effect; inconclusive = small, poorly fitted or top-dose-only effect, or another doubt; inactive = no such curve, though single readings can be large; an effect the other way counts as inactive or inconclusive. Potency is the fitted concentration of half-maximal effect.

Screening Cc1cccc(NC(=S)NNC(=O)c2ccccc2Br)c1 returned ELG1 genotoxic 9%, FLuc modulator inconclusive, Luc counter 0%, NPC1 prom act 22%, SMN2 splice up 13µM* and Rab9 promoter act 3.2µM*.
Screening Cc1cccc(C(=O)Nc2cccnc2Cl)c1 returned ELG1 genotoxic 16%, FLuc modulator inconclusive, NPC1 prom act 2% and Rab9 promoter act 9%.
`CC(NC(=O)CSc1nnc(-c2cccnc2)n1N)c1ccccc1` (configuration not stated) gave ELG1 genotoxic 0%, FLuc modulator -3%, Luc counter -3%, NPC1 prom act 2%, SMN2 splice up 10% and Rab9 promoter act 2%.
For CN(C)S(=O)(=O)Nc1ccc2c(c1)Cc1ccccc1-2 the results were ELG1 genotoxic inconclusive, FLuc modulator 27µM*, Luc counter 0%, NPC1 prom act 16%, SMN2 splice up inconclusive and Rab9 promoter act 24%.
For C[n+]1cccc(/C=C\c2ccc3cccc(O)c3n2)c1 the results were Luc counter -6%[7.66 µM] and SMN2 splice up -9%[9.22 µM].
O=C(COc1ccc(Br)cc1Br)NC1CCS(=O)(=O)C1 (configuration not stated) was read as ELG1 genotoxic 17%, FLuc modulator -3%, NPC1 prom act -3% and Rab9 promoter act 2%.
`COc1ccc(C)cc1NC(=O)C1CCN(S(=O)(=O)c2cc(Br)cc3c2N(C(C)=O)CC3)CC1` gave FLuc modulator -15% and SMN2 splice up -1%.
Screening Cc1ccc(C(=O)N(Cc2nnc(-c3ccc(Cl)cc3)o2)C2CC2)o1 returned ELG1 genotoxic 1%, FLuc modulator -26%, NPC1 prom act 1% and Rab9 promoter act -5%.
Screening COc1ccc(/C=C2\SC(=O)N(CC(=O)N(C)C3CCS(=O)(=O)C3)C2=O)cc1 (configuration not stated) returned ELG1 genotoxic 7%, FLuc modulator inconclusive, NPC1 prom act 12% and Rab9 promoter act 13%.
`COc1ccc(OC)c(/C=C/c2nc3ccccc3[nH]c2=O)c1` gave ELG1 genotoxic 8%, FLuc modulator -11%, NPC1 prom act 7% and Rab9 promoter act 6%.
For CCOC(=O)c1c(NC2OC(=O)c3c2ccc(OC)c3OC)sc(C(=O)OC(C)(C)C)c1C (configuration not stated) the results were ELG1 genotoxic inconclusive, FLuc modulator 17µM*, Luc counter 0%, NPC1 prom act 26% and Rab9 promoter act 22%.
CCCC(=O)Nc1ccc(C2C(=O)c3ccccc3C2=O)cc1 was read as ELG1 genotoxic 20%, FLuc modulator 1.1µM*, NPC1 prom act 1.6µM* and Rab9 promoter act 3.5µM*.
For CC(=O)Nc1ccc(NC2=CC(=O)c3ccccc3C2=O)cc1 the results were ELG1 genotoxic inconclusive, FLuc modulator inconclusive, NPC1 prom act inconclusive and Rab9 promoter act 2µM*.
Screening COc1ccccc1CNC(=O)CSc1ccsc1[N+](=O)[O-] returned ELG1 genotoxic 8%, FLuc modulator inconclusive, Luc counter -4%, NPC1 prom act inconclusive, SMN2 splice up 80% and Rab9 promoter act 3.5µM*.
Screening O=C(Nc1cccc(C(=O)O)c1)/C(=C\c1ccc2c(c1)OCO2)NC(=O)c1ccc(Br)o1 returned ELG1 genotoxic 10%, FLuc modulator 21µM*, Luc counter -2%, NPC1 prom act inconclusive, SMN2 splice up inconclusive and Rab9 promoter act inconclusive.
`COc1cccc(C(=O)Nc2nc3ccccc3[nH]2)c1` gave ELG1 genotoxic 0.37µM*, FLuc modulator 0.76µM*, Luc counter 13µM*, NPC1 prom act 0.56µM*, SMN2 splice up inconclusive and Rab9 promoter act 0.71µM*.
Screening CCOC(=O)C1CCN(c2ncnc3c2cnn3-c2ccc(OC)cc2)CC1 returned ELG1 genotoxic 2%, FLuc modulator inconclusive, Luc counter 1%, NPC1 prom act 2%, SMN2 splice up -2% and Rab9 promoter act -2%.
`O=C(/C=C/Nc1cccc(F)c1)c1ccco1` gave ELG1 genotoxic 3.2µM*, FLuc modulator 2.1µM*, Luc counter -24%, NPC1 prom act inconclusive, SMN2 splice up 13µM* and Rab9 promoter act 2.5µM*.
For Nn1c(Cc2ccccc2)nc2cc(Cl)ccc2c1=O the results were ELG1 genotoxic -2%, FLuc modulator 0%, NPC1 prom act -3% and Rab9 promoter act -1%.

High-throughput results (PubChem BioAssay)
